# Pf growth 96h = Primary qHTS for delayed death inhibitors of the malarial parasite plastid, 96 hour incubation. AID 504834, 2011. Potency, µM (titrated, usually from 28.7 µM), most hits filed as inhibitors. hit rate 6.9% among 320,000. P. falciparum luciferase reporter growth, 96 h
#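 96 h incubation, 37 C, 5% CO2, of luciferase-reporter P. falciparum-infected RBCs (2% hematocrit, 0.05% parasitemia final) with test compounds; endpoint luminescence.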
# Cycloheximide cs = Cycloheximide Counterscreen for Small Molecule Inhibitors of Shiga Toxin | hit rate 12% among 300,000 | AID 2314, 2010 | cell reporter, cycloheximide protein synthesis inhibition counterscreen | max response, %; in the data active means max response mostly above about 13%, no sharp cut-off; inactive means mostly below about 14%; further: read at 38.3 µM for the half of the compounds with a filed dose
# Shiga toxin inh = A qHTS for Small Molecule Inhibitors of Shiga Toxin. hit rate 9.2% among 290,000. Vero cells, Shiga toxin protein synthesis inhibition reporter. inhibition, % at 38.7 µM. AID 2315, 2010; in the data active means inhibition mostly above about 28%, no sharp cut-off; inactive means mostly below about 43%
# HCMV antiviral = qHTS Assay for inhibitors of the human cytomegalovirus (HCMV); HFF cells, HCMV-luciferase reporter, 72 h; stronger effect = lower value; activity change, negative = inhibition, % at 57.5 µM; hit rate 4.5% among 410,000; in the data active means activity change below about -60%; inconclusive means no clear call, values can overlap the other calls; inactive means above about -39%
#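 Screen run at 2 compound doses on HFFs infected with reporter HCMV, MOI 1 PFU/cell. Luciferase activity from cell lysates at 72 h post infection gave inhibition relative to buffer-only and Salinomycin wells.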
# Pf growth 48h = Primary qHTS for delayed death inhibitors of the malarial parasite plastid, 48 hour incubation; P. falciparum luciferase growth in erythrocytes, 48 h; Potency, µM (titrated, usually from 28.7 µM), most hits filed as inhibitors; hit rate 5.9% among 310,000; AID 504832, 2011
#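 Firefly luciferase activity from engineered P. falciparum reports growth; inhibitors lower the luminescent signal. Cultures contained 2% hematocrit erythrocytes at 0.1% final parasitemia.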
# A number is an active result; - = inactive; ? = inconclusive; . = no result given. Shown are actives, neighbours in structure and some others; about 20% of the full set was active somewhere. Unless noted, the call rests on the fitted dose curve; in most records, active means well fitted inhibition curve with a large enough effect; inconclusive means small, poorly fitted or top-dose-only effect, or another doubt; inactive means no such curve, though single readings can be large or run the other way.
SMILES,Pf growth 96h,Cycloheximide cs,Shiga toxin inh,HCMV antiviral,Pf growth 48h
c1ccc(-c2cc(N3CCCCC3)ncn2)cc1,.,40.8,62.4,-,-
CCn1cnc2scc(-c3ccc(OC)cc3)c2c1=O,10µM,-,-,-,-
O=C(NCc1ccccc1)c1ccc(CN2CCOCC2)cc1,-,-,-,-,-
COc1ccc(CNCC(O)COc2cccc3c2OC(C)(C)C3)cc1 (centres undefined),?,-,-,-64,?
CCCn1c(=O)n(C)c(=O)c2c(SCC(=O)NCc3ccco3)nc(C3CC3)nc21,4.1µM,-,-,.,.
Cc1cnc(C(=O)Nc2ccccc2F)cn1,-,43,84,-,.
O=C(NCCCN1CCN(CCCNC(=O)c2cccc([N+](=O)[O-])c2)CC1)c1cccc([N+](=O)[O-])c1,?,-,-,-,?
O=C(Nc1cccc(-c2cn3cccnc3n2)c1)c1cc(Br)ccc1Cl,.,.,.,-,.
CC(C)(C)c1csc(NC(=O)CSC2=NCCS2)n1,-,-,-,-,-
CCCCOc1ccc(-c2ncc(Cl)cn2)cc1,?,17,35,-,-
Cc1ccc(C(=O)c2cnc3ccccc3c2-c2ccccc2)cc1,10µM,-,-,?,13µM
Cc1c(C)c2cc(Cl)c(OCC(=O)Nc3ccccn3)cc2oc1=O,.,.,.,-,.
CC(=O)c1cccc(CN2CCC(C(=O)Nc3cccc(-c4ccn[nH]4)c3)CC2)c1,-,-,-,?,?
c1ccc2c(-c3ccc4nncn4c3)cncc2c1,.,.,.,-70.3,.
O=c1[nH]c(C2CCN(S(=O)(=O)c3ccccc3C(F)(F)F)CC2)nc2c1nnn2Cc1ccccc1,2.6µM,-,-,?,5.9µM
Cc1ccc(-c2cccc(C(=O)NCc3ccccc3)n2)c2ccccc12,13µM,-,-,-,?
O=C(Nc1cccc(S(=O)(=O)Nc2ccc(Cl)cc2)c1)c1ccc(Cl)nc1,?,-,-,-95,-
Cc1cc(C)n2c(SCC(=O)Nc3cc(S(=O)(=O)N(C)C)ccc3C)nnc2n1,.,.,.,-,.
CCCCOc1ccc(CSC(CC(=O)O)C(=O)O)cc1 (centres undefined),-,-,-,-,-
NC(=S)c1ncc(C(F)(F)F)cc1Cl,-,-,-,-,-
CCc1ccc(C(=O)OCC(=O)NC2CCCC2)cc1,-,30,-,-,-
Cc1cccc(Nc2nc3c(S(=O)(=O)c4ccc(Br)cc4)nnn3c3ccsc23)c1C,.,.,.,-,.
Cc1ccccc1CNC(=O)c1cc2ccccc2o1,.,.,.,-,.
CC(C)C(=O)c1cn(CC(=O)NCc2ccc3c(c2)OCO3)c2ccccc12,-,-,-,-,12µM
Cc1c(C=O)c2ccccc2n1CCOc1ccccc1F,8.3µM,-,-,?,?
SMILES,Pf growth 96h,Cycloheximide cs,Shiga toxin inh,HCMV antiviral,Pf growth 48h
CCOC(=O)NC1(C(F)(F)F)C(=O)N(Cc2ccccn2)C2=C1C(=O)CC(C)(C)C2 (centres undefined),?,-,-,-,-
O=c1oc2ccccc2cc1-c1nc2c(s1)CCCC2,-,31,56,-,-
CN1C(=O)C2(C(C#N)=C(N)N(c3ccc(Cl)cc3)C3=C2C(=O)CC(C)(C)C3)c2ccccc21 (centres undefined),13µM,-,-,-,.
CC1CC1C(=O)Nc1nc2ccc(S(C)(=O)=O)cc2s1 (centres undefined),-,28,59,-,-
OC1C(O)C(O)C(O)C(O)C1O (centres undefined),-,-,-,?,-
COc1cc(C(=O)N/N=C(\C)Cc2ccccc2)cc(OC)c1OC,-,-,-,-91,-
CC1=NN(c2ccc([N+](=O)[O-])cc2)C(=O)/C1=C\N(C)C,7.4µM,22,-,-,-
COc1ccc(C2=CC(=O)OC3(CCCC3)O2)cc1,-,-,-,-,.
NC(=O)c1ccc(N2CCN(c3ncc(C(F)(F)F)cc3Cl)CC2)cc1,-,-,-,?,-
O=C(Nc1ccc2nc3n(c(=O)c2c1)CCCC3)c1cccc([N+](=O)[O-])c1,?,-,-,-,-
COc1cccc(/C=C/C(=O)Nc2ccc3nc4n(c(=O)c3c2)CCCC4)c1OC,?,-,42,?,2.1µM
COc1cccc(C2=NOC(C(=O)Nc3ccc(OC)c(OC)c3)C2)c1 (centres undefined),?,17.5,-,-,-
COc1cccc(C(=O)NCCCNC(=O)c2ccccn2)c1,4.7µM,-,-,?,-
CN1CCCC(CC2c3ccccc3Sc3ccccc32)C1 (centres undefined),?,.,.,-,9.3µM
COc1ccc(-c2cn3nc(N4CCCC(C(=O)NCc5ccccc5Cl)C4)sc3n2)cc1 (centres undefined),.,.,.,-,.
CC(C)C(=O)Nc1cccc(NC(=S)NC(=O)c2ccccc2Cl)c1,-,25,-,-,-
Cc1ccc(CCNC(=O)CCc2nc3ccccc3[nH]2)cc1,-,-,-,-,-
CC(C)CCNC(=S)Nc1ccc(F)cc1,.,.,.,-,.
O=S(=O)(Cc1ccccc1)NCC1CCCN(Cc2ccc(F)c(F)c2)C1 (centres undefined),?,-,-,-,-
Cc1ccc(-n2nnnc2-c2cnc(N3CCCC3)nc2C(F)(F)F)cc1,-,-,-,?,.
O=C(Nc1ccc(Br)cn1)c1cccc(S(=O)(=O)N2CCCC2)c1,.,.,.,-,.
COc1ccccc1-c1nnc(C2CCN(C(=O)c3cccc(Cl)c3)CC2)o1,.,.,.,-92,.
Cc1cc(C)c2nc(NNC(=O)c3ccc(S(=O)(=O)N4CCCCC4)cc3)sc2c1,4.65µM,-,-,-96.0,?
Cc1ccc(/C=N/N2CCN(Cc3cccc4ccccc34)CC2)o1,-,-,-,-,.
O=C(Nc1ccc(N2CCN(c3ncccc3C(F)(F)F)CC2)nc1)c1cccs1,2.3µM,-,-,-86,0.37µM
SMILES,Pf growth 96h,Cycloheximide cs,Shiga toxin inh,HCMV antiviral,Pf growth 48h
Cc1noc(C)c1C(=O)Nc1ccc(-c2nnc3n2CCCCC3)cc1,-,.,.,-,-
COc1ccc(-n2cc(CNCC3CCOCC3)c(-c3cccc(F)c3)n2)cc1,-,-,-,-89,?
O=C(C1CC1)N1CCc2cc(Br)cc(S(=O)(=O)Nc3ccc(F)c(F)c3)c21,.,.,.,-,.
CC(C)c1ccc(NC(=O)C(Cc2ccccc2)NS(=O)(=O)c2ccc3c(c2)CCC(=O)N3)cc1 (centres undefined),.,.,.,-,.
CCOc1ccc(C2C=C(c3ccc(C)cc3)Nc3nnnn32)cc1 (centres undefined),13µM,-,-,-,8.3µM
CCC(=O)Nc1cccc(NC(=O)c2ccc(Br)cc2)c1,-,13.6,-,-,-
O=C(O)Cn1c(=O)c2c3c(sc2n(Cc2ccc(Cl)cc2Cl)c1=O)CCCC3,-,-,-,-,-
CCc1cc2cc(C(=O)N3CCN(c4ccccc4)CC3)sc2s1,-,-,-,-,.
Cc1ccc(CC(=O)NCc2ccc3c(c2)OCO3)cc1,-,-,-,-,-
Cn1nc(C(C)(C)C)cc1C(=O)NNC(=O)c1ccccc1Cl,-,-,-,-,-
